The full list was thinned out, with hits kept by preference.
TbPYK inhibitor = blocks Trypanosoma brucei pyruvate kinase. 410,000 tested, 0.12% active. Potency, µM (highest dose often 76.8 µM), without a hit: at the top dose activity, negative = inhibition, hits mostly inhibitors. TbPYK enzyme, Kinase-Glo Plus ATP luminescence, 45 min. AID 624173; further: potency means the concentration at half of the fitted maximal effect; on the % scale 0 is the no-effect control and ±100 the full control effect; nearly all actives have a fitted effect of over 50% in size
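Enzyme and substrate buffer are dispensed first and compound is pin-transferred. ADP at 130 uM final then starts the reaction, which runs 45 min at room temperature. Detection reagent is added for 10 min before luminescence is imaged.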
Giardia FBPA inh = inhibitors of Giardia lamblia fructose-1,6-bisphosphate aldolase | purified Giardia FBPA | A8B2U2 | Potency, µM (top dose mostly 59.6 µM), without a hit: top-dose activity, negative = inhibition, actives largely listed as inhibitors | 290,000 tested, 0.71% active; further: potency means the concentration at half of the fitted maximal effect; on the % scale 0 is the no-effect control and ±100 the full control effect; nearly all actives have a fitted effect of over 55% in size
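40 nM FBPA preincubated 10 min at RT with compound (up to 57.5 uM final), then substrate plus GAPDH/TPI/NAD/arsenate coupling and diaphorase/resazurin added. Fluorescence read after 20 min at RT, 525/598 nm.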
LmPK inhibitor = blocks Leishmania mexicana pyruvate kinase activity; 290,000 tested, 0.37% active; purified LmPK, Kinase-Glo ATP luminescence, 1 h; AID 1721; Q27686; Potency, µM (top dose mostly 57.5 µM), for the others: top-dose activity change, negative = inhibition, hits mostly inhibitors; further: potency means the concentration at half of the fitted maximal effect; on the % scale 0 is the no-effect control and ±100 the full control effect
Target sequence (Q27686 whole entry, looked up): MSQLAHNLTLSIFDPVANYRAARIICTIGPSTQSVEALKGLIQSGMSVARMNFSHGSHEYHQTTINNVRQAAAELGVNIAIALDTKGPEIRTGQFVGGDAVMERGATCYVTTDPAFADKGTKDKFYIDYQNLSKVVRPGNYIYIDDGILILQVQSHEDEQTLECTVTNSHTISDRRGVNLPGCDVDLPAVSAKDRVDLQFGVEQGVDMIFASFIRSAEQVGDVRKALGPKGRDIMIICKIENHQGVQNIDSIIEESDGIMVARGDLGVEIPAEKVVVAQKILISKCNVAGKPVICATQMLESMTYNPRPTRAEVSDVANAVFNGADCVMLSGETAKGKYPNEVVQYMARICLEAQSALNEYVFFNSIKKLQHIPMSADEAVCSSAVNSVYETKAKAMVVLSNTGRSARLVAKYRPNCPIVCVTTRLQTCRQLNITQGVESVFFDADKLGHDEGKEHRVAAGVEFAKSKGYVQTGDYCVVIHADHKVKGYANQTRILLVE
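Purified LmPK (0.1 nM) converted ADP (0.1 mM) to ATP with PEP (0.5 mM) in imidazole buffer pH 7.2 with KCl and MgCl2, 1 h at room temperature. ATP was read by Kinase-Glo luminescence; data normalized to uninhibited and no-enzyme controls.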
CHX counter = affects cycloheximide protein synthesis inhibition readout, counter-screen | AID 2314 | max response, % | 300,000 tested, 12% active | cell reporter, cycloheximide protein synthesis inhibition counterscreen; in the data active means max response mostly above about 13%, no sharp cut-off; inactive means mostly below about 14%; further: read at 38.3 µM for the half of the compounds with a filed dose; 0% is about no effect
Sm TGR block = inhibitors of Schistosoma mansoni thioredoxin glutathione reductase. Q962Y6. Potency, µM (highest dose often 114 µM), for the others: at the top dose activity change, negative = inhibition, usual class: inhibitors. AID 485364. 360,000 tested, 3% active. purified TGR, DTNB reduction, TNB absorbance 405 nm; further: potency means the concentration at half of the fitted maximal effect; on the % scale 0 is the no-effect control and ±100 the full control effect; nearly all actives have a fitted effect of over 60% in size
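Kinetic colorimetric format: TGR-catalysed, NADPH-driven DTNB reduction monitored via TNB absorbance. Enzyme dispensed at 20 nM; compound exposure 15 min at room temperature before reaction start.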
Shiga inhibitor = blocks Shiga toxin action in Vero cells; inhibition, % at 38.7 µM; 290,000 tested, 9.2% active; AID 2315; Vero cells, Shiga toxin protein synthesis inhibition reporter; in the data active means inhibition mostly above about 28%, no sharp cut-off; inactive means mostly below about 43%; further: 0% is about no effect
Numbers without * were called inactive; u = inconclusive; x = no result shown; + = active, no number; [ ] = another dose, or the depositor's remark. Unless noted, the call rests on the fitted dose curve; in most records, active means well fitted curve in the direction sought with a large enough effect; inconclusive means small, poorly fitted or top-dose-only effect, or another doubt; inactive means no such curve, though single readings can be large; an effect the other way counts as inactive or inconclusive.

SMILES | TbPYK inhibitor | Giardia FBPA inh | LmPK inhibitor | CHX counter | Sm TGR block | Shiga inhibitor
Cc1ccc2nc(SC(Cc3cc(Cl)ccc3Cl)C(=O)O)[nH]c2c1 (stereo not drawn) | -3% | x | x | x | -1% | x
O=C1N=C(N2CCCCC2)SC1=C1CCCC1 | -2% | -5% | 3% | 26* | 15%[11.4 µM] | 45*
COc1ccc(C(=O)NC(=O)NC2(C(Cl)(Cl)Cl)OCCO2)cc1 | -3% | 0% | 3% | 51* | 5% | 76*
Cc1cc(NC(=O)C2CCCN(S(=O)(=O)c3cccc4nonc34)C2)ccc1Br (stereo not drawn) | 2% | x | x | -10 | 15% | -11
Cc1ccccc1OCC(=O)Nc1ccc2[nH]ncc2c1 | -5% | 11% | -2% | 15* | -17% | 16
COc1cccc(CNC(=O)CC2C(=O)NCCN2Cc2ccoc2)c1OC (stereo not drawn) | -3% | -8% | 7% | -2 | 20µM* | -12
O=C(NCc1cccc(Br)c1)c1ccc(-n2cnc3cccnc32)cc1 | 5%[15.4 µM] | x | x | x | -8% | x
O=C(Nc1nccs1)c1ccccc1Br | 4% | -27% | -4% | 28* | 1% | 30
CCOc1ccc(C(=O)NCC(c2cccs2)S(=O)(=O)c2ccccc2)cc1 (stereo not drawn) | -1% | x | x | x | -19% | x
Cc1ccc2oc(/N=C(\N)NC(=O)C(C)(C)C)nc2c1 | -2% | 4% | -3% | 27* | 11% | 32
CO[C@@H]1COC(=O)C/C=C\[C@@H](C)[C@H](OC)COC(=O)[C@H](COCc2ccccc2)NC(=O)C/C=C\[C@H]1C | x | 0%[12.9 µM] | x | x | x | x
Cc1ccc(/C=C2\C(=O)NC(=S)N(c3cccc(F)c3)C2=O)o1 | u | -23% | -4% | -2 | 0.71µM* | -2
c1ccc(COc2ccc(OCCCNC3CCCC3)cc2)cc1 | -6% | -7% | -8% | 25* | -26% | 53
CC1CCc2nc(NC(=O)Cc3cccs3)sc2C1 (stereo not drawn) | -11% | 0% | -8% | 48* | 0% | 94*
O=C(NCC(=O)N1CCc2ccccc2C1)c1ccccc1Cl | 1% | 7% | 0% | 22* | 6% | 71*
COc1cc(Nc2ccc(C(=O)O)cc2[N+](=O)[O-])cc(OC)c1 | -1% | 5% | 1% | -4 | -1% | 2
Cc1ccc(Nc2ccc(C(=O)O)cc2N)cc1 | -2% | 12% | -18% | 22* | 3% | 52
Cc1ccccc1NC(=O)C(=O)NCC1(c2ccccc2)CCCC1 | -4% | x | x | x | 9% | x
O=C(CCNc1n[nH]c(=O)[nH]c1=O)N/N=C\c1cccc(OCc2ccccc2)c1 | 0% | -16% | 1% | -1 | 9% | 2
O=C(N/N=C/c1cccs1)c1ccc(-n2cccc2)cc1 | 4% | 1% | 0% | 22* | -3% | 19
Cc1cnc(NC(=O)Cc2cccs2)s1 | 2% | 24% | 2% | 21* | 2% | 50
Cc1ccsc1/C=N/NC(=O)CNC(=O)c1ccccc1 | 0% | 10% | -1% | 16 | -25% | -3
CCOc1ccc(NC(=O)NC2(C(=O)NCc3ccco3)CCCCC2)cc1 | -2% | 1% | 6% | 0 | 3% | -7
CC(=O)Nc1cccc(-c2csc(N)n2)c1 | -3% | 1% | 0% | -2 | 2% | 30
COc1ccccc1CNc1ncnc2cc(Cl)ccc12 | 2% | 4% | 0% | -3 | x | 4
SMILES | TbPYK inhibitor | Giardia FBPA inh | LmPK inhibitor | CHX counter | Sm TGR block | Shiga inhibitor
COCCn1c(C)cc(C2=NNC(=NC(C)(C)C)SC2)c1C | -15% | -20% | 4% | 10 | -1% | 4
C#CCOCCOCCOCCNc1nc(N2CCN(C(=O)[C@H](CCC(=O)O)n3cc(C(N)CC(C)C)nn3)CC2)nc(N2CCN(C(=O)[C@H](CCC(=O)O)n3cc(C(N)[C@H](C)CC)nn3)CC2)n1 (stereo partly drawn) | 0% | -10% | 0% | 4 | 32µM* | 8
C=CCNc1oc(/C=C/c2ccccc2)nc1C#N | 5% | -6% | 4% | 37* | -9% | 74*
CCOC(=O)C1CCCN(Cc2cn3c(-c4cccc(Br)c4)nnc3s2)C1 (stereo not drawn) | 0% | x | x | x | -3% | x
CCCCCCC1=Cc2cc(OC)c(OC)cc2C(CC(=O)/C=C/OC)O1 (stereo not drawn) | x | -8%[12.9 µM] | x | x | x | x
C#CCO[C@@H]1C[C@H](n2cnc3c(NC(=O)c4ccccc4)ncnc32)O[C@@H]1CO | -2% | 0% | -6% | 21* | 3% | 39
O=[N+]([O-])c1cc(Cl)ccc1N1CCCC1 | 4% | 3% | 6% | -2 | 0% | 8
O=C(Nc1cccc(/C=C/c2nc3ccccc3c(=O)[nH]2)c1)c1ccccc1Cl | -4% | 2% | -2% | 11* | 1% | 39
Cc1ccc(C2=CC(c3ccccc3F)n3c(nc4ccccc43)N2)cc1C (stereo not drawn) | 3% | x | x | x | -21% | x
CC(=O)Nc1ccc(-c2csc(NNC(=O)c3ccccc3)n2)cc1 | 3% | 9% | 2% | 13 | x | 25
Cc1cc(C)nc(Nc2ccc(N3CCOCC3)cc2)n1 | -21% | -23% | -11% | 17* | 0% | 70
COc1cccc(OCc2nc(-c3cccc([N+](=O)[O-])c3)no2)c1 | 1% | 1% | 1% | 25* | -8% | 46
COc1ccc(OC)c(NC(=O)c2nnn(CC(=O)Nc3ccc(C(C)C)cc3)c2N)c1 | 1% | x | x | x | 4% | x
CC(C)c1cc(C(=O)Nc2cc(Br)ccc2O)no1 | -4% | -4% | 0% | 36* | 22% | 120*
COc1ccc(CNC(=O)C/C(C)=N/NC(=O)c2cc(OC)cc(OC)c2)cc1 | x | -14% | 4% | -3 | 0% | -7
CN(C(=O)COC(=O)/C=C/c1ccc(Cl)c(Cl)c1)c1c(N)n(Cc2ccccc2)c(=O)[nH]c1=O | -2% | x | x | x | -3% | x
Cn1cccc1C(=O)N1CCC2(CC1)CN(C(c1ccccc1)c1ccccc1)C2 | -6% | 11% | x | x | x | x
Cc1ccc(C)c(N2CCN(c3nc4ccc(Cl)cc4n4cnnc34)CC2)c1 | 4% | x | x | x | 0% | x
Clc1cccc2sc(N3CCCC3)nc12 | -2% | 6% | -6% | 20* | -2% | +
NNCCc1ccccc1 | 2% | 2% | 0% | 47* | -17% | 110*
COc1ccc(C2(c3ccc(OC)cc3)NC(=O)N(CC(=O)N(C)c3ccccc3)C2=O)cc1 | 2% | x | -8% | 51* | -7% | 72*
CN(C)c1oc(/C=C/c2cccs2)nc1S(=O)(=O)c1ccccc1 | 6% | -10% | 1% | 1 | 35µM* | -3
COc1cccc(CNC(=O)CSc2n[nH]c(-c3ccccc3Cl)n2)c1 | -2% | x | x | x | 6% | x

Screens as filed in PubChem.
